Here are results for 108 molecules from PubChem BioAssay AID624351 (Southern Research Specialized Biocontainment Screening …, 2012).

In all, about 2,400 compounds went through this assay and about 1,400 (58%) were called active. The set was probably picked from earlier hits. This is one part of the list. Values without a mark were called inactive.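 The calls were made as follows: active = inhibition of 30% or more at any tested dose; inconclusive = primary hits over the limit that were never retested; inactive = the rest.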

The assay can be described thus: ADP Hunter readout inhibition without MgcRacGAP – biochemical, coupled enzyme counter-screen, artefact control for MgcRacGAP inhibitor project, dose response (AID 624351).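 Also: signal is the ADP detection kit reading of free GDP without any GAP enzyme.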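 As to inhibition: 0% = median positive control wells and 100% = median negative control wells.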 To be noted: fluorescence, no MgcRacGAP; series mostly up to 80 µM. In general terms: A counterscreen serves to expose hits that act by an unwanted route or on another target.
A word on the IC50: it is the concentration needed to halve the response being measured. As to `COc1cc(OC)c(OC)cc1CN1CCN(Cc2ccc(SC)cc2)CC1`, the IC50 entry is “inactive”.
Still for that read-out and setting: the result for `Oc1ccc(N2CCN(c3ccnc4cc(Cl)ccc34)CC2)cc1` reads 53.3 µM (active); that for `Cc1cc(C)cc(NC(=O)C(NCCN2CCOCC2)c2ccccc2)c1` (stereo not drawn), “inactive”; that for `CCS(=O)(=O)NC(C)C(c1cccs1)N1CCN(c2ccc(OC)cc2)CC1` (stereo not drawn), 81.8 µM (active).
Regarding `Nc1[nH]c2cc([N+](=O)[O-])ccc2c1-c1ccccn1`, the IC50 is 75.4 µM (active).
For `O=C1N=c2ccccc2=C1c1sc(Nc2ccc(O)cc2)nc1O`, the IC50 entry was “inactive”.
On the same count and under the same terms, the result for `Cc1cc(=O)c2c(O)c(O)ccc2o1` reads 41.8 µM (active).
On the same count and under the same terms, the result for `COc1ccccc1Nc1n[nH]c(=S)s1` reads 46.8 µM (active).
Still for that read-out and setting: the result for `CC(=O)N1CCN(c2ccc(NCc3ccc4c(c3)OCO4)cc2)CC1` reads 9.9 µM (active).
For `Cc1nc2ccccc2nc1N/N=C/c1ccc(O)cc1`, the IC50 was 30.5 µM (active).
Still for that read-out and setting: the figure for `Cc1[nH]c2ccccc2c1/C=N/Nc1nncn1N` is 62.6 µM (active).
Turning to `O=C(CN1CCN(c2ccc(O)cc2)CC1)NC(=O)NCc1ccco1`, the IC50 is 54.7 µM (active).
On the same count and under the same terms, the entry for `CC(=O)NC(Nc1c(C)n(C)n(-c2ccccc2)c1=O)C(Cl)(Cl)Cl` (stereo not drawn) is “inactive”; for `Cc1ccc(Cl)cc1-c1ccc(C=Nc2ccc(N3CCOCC3)cc2)o1` it is 11.4 µM (active).
Same read-out and setting: the result for `COc1cccc(NC2=C(C#N)C(=O)NC(c3cccc(OC)c3O)S2)c1` (stereo not drawn) reads “inactive”; that for `N/C(=N\OC(=O)N1c2ccccc2Sc2ccccc21)c1ccccc1`, “inactive”.
Still for that read-out and setting: the figure for `CCOC(=O)c1sc(/N=C/c2c(O)ccc3ccccc23)cc1C` is 36 µM (active); for `CCOc1ccccc1NC(=O)C(NCC1(N2CCCCC2)CCCCC1)c1ccccc1` (stereo not drawn) it is “inactive”.
Take `Cc1cc(/C=C(\C#N)C(=O)N2CCCCC2)cc(C)c1O`: the IC50 is 56.9 µM (active).
`O=S(=O)(O)c1ccc(O)c2cc(Nc3ccccc3)ccc12`: the IC50 entry is “inactive”.
The same measure, in the same setting: the entry for `C=CCc1cc(Cl)ccc1OCCNCCN1CCOCC1` is “inactive”; for `C=C(CN(C)C)C(=O)c1ccc(OC2OC(COC(C)=O)C(OC(C)=O)C(OC(C)=O)C2OC(C)=O)cc1` (stereo not drawn) it is “inactive”.
On to `O=c1c(O)c(-c2ccc(O)c(O)c2)oc2cc(O)ccc12`, for which the IC50 is 52.8 µM (active).
The same measure, in the same setting: the result for `COc1ccc(CCNC(=O)CNCC(c2ccccc2)N(C)C)cc1OC` (stereo not drawn) reads “inactive”; that for `Cc1cccc(CN2CCN(C(C)C(=O)NC(C)c3ccccc3)CC2)c1` (stereo not drawn), “inactive”.
With `CCN(CC)CCOC(=O)c1ccc(N/C=C(/C#N)c2nc(-c3ccc(OC)c(OC)c3)cs2)cc1`, the IC50 entry was “inactive”.
The same measure, in the same setting: the figure for `COc1cc(/C=N/NC(=O)C(=O)NCC2CCCO2)ccc1O` (stereo not drawn) is 31.2 µM (active); for `COc1cc(C)c(N)cc1C(C)C` it is 34.2 µM (active).
The same measure, in the same setting: the figure for `COC(C(=O)N/N=C(\C)CC(=O)Nc1ccc(N(C)C)cc1)c1ccccc1` (stereo not drawn) is 47.7 µM (active); for `COc1ccccc1C1Nc2cccc3cccc(c23)N1` it is 51.6 µM (active); for `O=C1c2ccccc2C(=O)C1c1ccc(O)cc1` it is 81.3 µM (active).
The same measure, in the same setting: the figure for `CC1=C/C(=C(/c2cc(C)c(O)c(Br)c2)c2ccccc2S(=O)(=O)O)C=C(Br)C1=O` is 62.4 µM (active); for `Cc1sc2nc(CN3CCOCC3)nc(N3CCOCC3)c2c1C` it is “inactive”.
Take `CCCCCCCCCCCCCCCC[N+](C)(C)Cc1ccc(F)cc1`: the IC50 result was “inactive”.
On the same count and under the same terms, the result for `O=C(c1ccccc1)c1coc2ccc(O)c(Cl)c12` reads 77.5 µM (active); that for `CN1CCN(Cc2coc3c(Cl)cc(Cl)cc3c2=O)CC1`, “inactive”; that for `CCCCn1c(C)cc2cc(O)ccc21`, 30.4 µM (active).
`CC1=NN(C(N)=S)C(=O)C1N=Nc1ccc(O)cc1` (stereo not drawn): the IC50 was 19.5 µM (active).
Same read-out and setting: the result for `COc1ccc(OC(=O)c2cc(S(=O)(=O)N3CCCC3)ccc2Cl)cc1` reads “inactive”.
The same measure, in the same setting: the figure for `Cc1ccc(S(=O)(=O)N2CCN(C(=O)CN3CCN(c4ccc(O)cc4)CC3)CC2)cc1` is 34.6 µM (active); for `COc1cc2c(cc1NC(=S)Nc1ccccc1C)oc1ccccc12` it is 41.1 µM (active); for `O=S(=O)(NC1=NCCCCC1)c1ccc2sc(NS(=O)(=O)c3ccc4ccccc4c3)nc2c1` it is “inactive”.
Consider `CCOc1ccc2nc(NC(=O)CS(=O)(=O)c3ccccc3)sc2c1`, for which the IC50 result is “inactive”.
On the same count and under the same terms, the entry for `COc1cccc2c1C(=O)c1c(O)c3c(c(O)c1C2=O)CC(O)(C(C)=NNC(=O)c1ccc(Cl)c(Cl)c1)CC3OC1CC(N)C(O)C(C)O1` (stereo not drawn) is “inactive”; for `Cc1ccc(C)c(-n2sc3ccc(F)cc3c2=O)c1` it is “inactive”.
Consider `CCCCN(CC)CCNC(=O)c1cc2c(-c3ccc(Cl)cc3)nn(C)c2s1`, for which the IC50 result was “inactive”.
The same measure, in the same setting: the result for `O=c1[nH]c(/C=C\c2ccc(O)cc2)nc(O)c1[N+](=O)[O-]` reads 43.4 µM (active); that for `CN(C)S(=O)(=O)c1cccc(NC(=O)CNCC2CCCCC2)c1`, “inactive”; that for `CCN(CC)c1ccc(NC(=O)c2ccc(Br)o2)cc1`, 29.2 µM (active).
Same read-out and setting: the entry for `CC(C)c1ccc(NC(=O)CNCC(c2ccccc2)N(C)C)cc1` (stereo not drawn) is “inactive”; for `COc1cc(/C=N/NC(=O)Cc2nnc(NC(=O)c3ccccc3)s2)ccc1O` it is “inactive”; for `Cc1ccc2nc(/N=C(\N)NC(=O)N3c4ccccc4Sc4ccccc43)nc(C)c2c1` it is “inactive”.
Still for that read-out and setting: the result for `O=C(CSc1ccc2ccccc2c1)N1CCN(c2ccc(O)cc2)CC1` reads 46.5 µM (active); that for `Cc1ccc(C2CC(=O)N3CN(c4ccc(Br)cc4)CSC3=C2C#N)o1` (stereo not drawn), “inactive”.
Turning to `Cc1ccc(/C=[N+](\[O-])c2ccc(N(C)C)cc2)c2nsnc12`, the concentration for half-maximal inhibition (IC50) is 16.1 µM (active).
On the same count and under the same terms, the figure for `O=C1CSC(=S)N1Nc1ccccc1` is 68 µM (active); for `COc1cc2c[n+](C)c3c4ccccc4ccc3c2cc1OC` it is “inactive”.
The same measure, in the same setting: the figure for `O=c1c(-c2cccc(Cl)c2)c[nH]n1-c1ccccc1` is 52.1 µM (active).
Consider `CCn1c(=S)[nH]c2c(=O)n(C)c(=O)n(C)c21`, for which the IC50 was 18.9 µM (active).
`Cc1cc(Cl)c(OCCOCCN2CCN(C)CC2)c(Br)c1`: the IC50 entry is “inactive”.
In the case of `c1ccc2c(c1)c1c(c3ccccc32)CN2CCCC2C1` (stereo not drawn), the inhibition is -11.7% [at 10 µM].
On to `Oc1ccc(/C=N/n2c(-c3ccco3)csc2=Nc2cccnc2)c(O)c1`, for which the IC50 was 34.3 µM (active).
The same measure, in the same setting: the figure for `CCOC(=O)/C(C#N)=C\c1ccc(O)c(OC)c1` is 52.1 µM (active); for `C/C(CC(=O)Nc1ccc(N(C)C)cc1)=N\NC(=O)c1ccc([N+](=O)[O-])cc1` it is 59.5 µM (active).
On the same count and under the same terms, the result for `Nc1cc(Cc2ccccc2)ccc1O` reads 24.1 µM (active); that for `COc1cc2[nH]c(=S)nc(Nc3ccc(NC(C)=O)cc3)c2cc1OC`, “inactive”.
On the same count and under the same terms, the figure for `O=C1CSC(=Nc2ccc(O)cc2)N1` is 42 µM (active); for `COc1ccc2c(c1)c(C(=O)N/N=C/c1ccc(O)c(O)c1)c(C)n2C` it is 22 µM (active); for `COc1cc(NC(C)CCCNC(C)C)c2ncccc2c1OC` (stereo not drawn) it is “inactive”.
`O=C(N/N=C/c1ccc(O)cc1)c1csc2c1CCCC2`: the IC50 was 40.6 µM (active).
Broadly, the inhibition is the relative decrease from the control value, in per cent.
Regarding `CC1C(=O)NN=C1C(=O)N/N=C\c1ccc(O)cc1O` (stereo not drawn), the IC50 is 37.7 µM (active).
Same read-out and setting: the result for `Oc1ccc(/C=N/Nc2cccc(Cl)n2)c(O)c1` reads 25.6 µM (active); that for `COc1ccccc1/C=C1/C(=O)N(c2ccccc2)N=C1C`, “inactive”.
Still for that read-out and setting: the result for `CCOC(=O)C1CCN(C2=NC(=O)/C(=C/c3ccc(O)cc3)S2)CC1` reads 22.2 µM (active); that for `CN(C)CCNc1ccc2ncn3c4ccc(O)cc4c(=O)c1c23`, “inactive”.
On the same count and under the same terms, the figure for `COc1cc(/C=N/NC(=O)c2ccccc2)ccc1O` is 29.6 µM (active); for `O=C(O)c1ccc2nc(-c3ccco3)c(-c3ccco3)nc2c1` it is “inactive”.
`CNC(=S)N/N=C/c1ccc(N2CCOCC2)s1`: the IC50 result is “inactive”.
On the same count and under the same terms, the result for `Oc1ccc2c(ccc3[nH]cnc32)c1` reads 42.6 µM (active).
Take `Cc1cccc(C=Nc2ccc3c4c(cccc24)CC3)c1O`: the IC50 was 32.6 µM (active).
Still for that read-out and setting: the figure for `COc1cc(/C=N/NC(=O)Cn2nnc3ccccc32)ccc1O` is 20.7 µM (active); for `Cc1nc(Cc2nnc(SCC(=O)N3CCN(c4ccc(O)cc4)CC3)o2)cs1` it is 30.6 µM (active).
On the same count and under the same terms, the result for `COc1cc(/C=N/NC(=O)C2(O)c3ccccc3-c3ccccc32)ccc1O` reads 45.5 µM (active); that for `CC(=O)Nc1cccc(NC(=O)c2cccc(-c3ccc(O)cc3)c2)c1`, 59.1 µM (active).
As to `CCOc1cc(/C=C(\C#N)c2[nH]nc(N)c2C#N)ccc1O`, the half-inhibitory concentration (IC50) was 45.7 µM (active). Regarding `CC(C)NCC(=O)Nc1c2c(nc3ccccc13)CCC2`, the IC50 entry is “inactive”.
On the same count and under the same terms, the result for `CCOC(=O)C1=C(C)Nc2ccccc2S1` reads 41.3 µM (active); that for `COc1ccc(C)cc1NC(=O)C(NCC(O)c1ccccc1)c1ccccc1` (stereo not drawn), “inactive”.
On the same count and under the same terms, the result for `COc1cc(/C(C)=N\NC(=O)CSc2nc3ccccc3n2C)ccc1O` reads 39.3 µM (active); that for `Nc1ccc(N2CCCCC2)c(Cl)c1`, 37.9 µM (active).
Still for that read-out and setting: the result for `O=C(Nc1ccc(C2=NCCN2)cc1)c1ccc(C(=O)Nc2ccc(C3=NCCN3)cc2)c([N+](=O)[O-])c1` reads “inactive”; that for `CCC(=O)N1CCc2cc(S(=O)(=O)CCC(=O)NCc3ccc(C)cc3)ccc21`, “inactive”; that for `CCN1CCN(c2ccc(N=Cc3ccc(O)cc3O)cc2)CC1`, 38.2 µM (active).
For `COc1cccc(Oc2cn[nH]c2-c2ccc(O)cc2O)c1`, the IC50 is 52.5 µM (active).
The same measure, in the same setting: the result for `COc1cc(/C=C/C(=O)OCC(=O)NCC2CCCCC2)ccc1O` reads 35.4 µM (active); that for `CCOc1ccccc1/C=c1\sc2ncnn2c1=O`, “inactive”.
Still for that read-out and setting: the result for `COc1cc(OC)c(OC)cc1CN1CCN(C(=O)c2cccc3ccccc23)CC1` reads “inactive”.
Consider `CCOCCCNC(=O)CN1CCN(c2ccc(F)cc2)CC1`, for which the IC50 entry is “inactive”.
In the case of `O=C1/C(=C/c2ccccc2[N+](=O)[O-])COc2ccccc21`, the IC50 result was “inactive”.
Consider `CCN(CC)c1ccc(NC(=O)C2CCCC2)cc1`, for which the IC50 was 76.8 µM (active).
Turning to `Oc1ccc(N2CCN(C(=S)NCCc3ccccc3)CC2)cc1`, the IC50 was 32.2 µM (active).
In the case of `c1ccc(Nc2cc(Nc3ccccc3)[nH]n2)cc1`, the IC50 is 57.9 µM (active).
For the molecule `CCOc1cc(/C=N/NC(=O)CSc2cccc3cccnc23)ccc1O`, the IC50 was 36.7 µM (active).
Still for that read-out and setting: the result for `Cc1cc(SCC(=O)c2ccc(O)c(O)c2)nc2ccccc12` reads 58.9 µM (active).
Consider `CS(=O)(=O)C1=NSC2=NC(=O)/C(=C\c3ccc(OC(=O)c4ccco4)c(Br)c3)C(=N)N21`, for which the IC50 result is “inactive”.
The same measure, in the same setting: the result for `COc1ccc(CNc2ccc(N3CCN(C(C)=O)CC3)cc2)cc1OC` reads 15.1 µM (active); that for `COc1ccc2c(C)cc3n[nH]c(=S)n3c2c1`, 15.8 µM (active); that for `CCN1CCN(CC(O)COC(c2ccccc2)c2ccccc2C)CC1` (stereo not drawn), “inactive”.
